Data reported in PubChem BioAssay (NCI).
Several values for one entry are separate records, joined by “and”; a condition that tells them apart may be missing. Identical values can stand only once. The panel holds about 83,000 compounds, 20% with a hit somewhere; the sample as a whole holds those more often.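 Each cell line was grown in a 96-well plate and treated with one concentration of compound for 48 hours. Values below 10 were considered active.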 Values without a mark were called inactive. Activity calls are given as the source filed them.

The molecules below were run on HL-60(TB) leukemia (assay: NCI-60 one-dose screen, 48 h (100 = growth as untreated, 0 = no growth, -100 = all killed)). Conditions: 10 µM unless noted.

How did the growth turn out when Nc1ccccc1SC(CC(=O)c1ccccc1)c1ccc([N+](=O)[O-])cc1 (configuration not stated) was run?
The growth was 95.8% and 74.9%.

How did the growth turn out when Cc1cc(N(CCNc2ccnc3cc(Cl)ccc23)Cc2ccco2)nc(Cl)n1 was run?
The growth was -61.9% (active).

Which growth does the source give for CN1CCN(Cc2occc(=O)c2O)CCN(C)CCN(Cc2occc(=O)c2O)CC1 here?
Its growth is 98.8% and 48.1%.

Which growth does the source give for COc1cc2c(cc1OCCCN1CCN(CCCOc3cc4c(cc3OC)C(=O)N3C[C@H](F)C[C@H]3C=N4)CC1)N=C[C@@H]1C[C@@H](F)CN1C2=O here?
Its growth is -28.8% (active).

For CN(C)CCNc1nc2ccccc2c2c(=O)c3cc(F)ccc3sc12, which growth is on record?
Its growth is 38.1%.

For O=c1c2cc(F)ccc2sc2c(NCCCNCCO)nc3ccc(Cl)cc3c12, which growth is on record?
Its growth is 45.4%.

COc1cccc(C2C(C#N)=C(N)Oc3cc4c(cc32)OCO4)c1 (configuration not stated) was tested. Which growth did it give?
The growth was -45% (active).

For COc1ccccc1-c1c(-c2ccc(Cl)cc2)c2cc3c(cc2[nH]c1=O)OCCO3, which growth is on record?
The growth was 18.3%.

Which growth does the source give for COc1cc(-c2nccc3cc4c(cc23)OCO4)cc(OC)c1OC here?
The growth was 5.43% (active) and 9.65% (active).

With COC1/C=C/OC2(C)Oc3c(C)c(O)c4c(O)c(c(/C=N/Nc5ccc([N+](=O)[O-])cc5[N+](=O)[O-])c(O)c4c3C2=O)NC(=O)C(C)=C/C=C/C(C)C(O)C(C)C(O)C(C)C(OC(C)=O)C1C (configuration not stated) as the molecule, how does the growth read?
The growth was -1.29% (active).

For COc1ccc(-c2cc(NC(=O)Nc3ccc(O)cc3)no2)cc1, which growth is on record?
The growth was 26.4%.

Which growth does the source give for O/N=C(/c1ccccc1)c1ccc2c3c(cccc13)CC2 here?
Its growth is 86.9% and 101%.
